Data from PubChem BioAssay (Tox21).
Inconclusive results are not listed. The source made the active and inactive calls. Calls follow the shape of the full dose curve.

Assay: qHTS assay for small molecules that induce genotoxicity in human embryonic kidney cells expressing luciferase-tagged ATAD5 - cell viability (AID 651634); also: nearly all actives have a fitted effect of over 25% in size
Conditions: HEK293T ATAD5-luc cells viability, CellTiter-Fluor, 15.5 h; series mostly up to 83.3 µM; activity, negative = cytotoxicity: at the top concentration
Outline: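 Here HEK293T cells with the ATAD5 luciferase reporter are incubated with test compounds for 15.5 hr, and cytotoxicity is then gauged by measuring protease activity in live cells using fluorescence.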
% is scaled to controls: 0 for no effect and ±100 for the full control effect; potency is read from the fitted curve at half-maximal effect.

| Structure (SMILES) | activity, negative = cytotoxicity | Potency |
| --- | --- | --- |
| c1ccc2occc2c1 | 23.1% (inactive) |  |
| CC(C)Cc1ccc([C@H](C)C(=O)O)cc1 | 11.8% (inactive) |  |
| CC[N+](CC)(CC)CCC(O)(c1ccccc1)C1CCCCC1 (configuration not stated) | 8.08% [at 39.1 µM] (inactive) |  |
| CC[C@@]1([C@@H]2O[C@@H]([C@H]3O[C@@](O)(CO)[C@H](C)C[C@@H]3C)C[C@@H]2C)CC[C@H]([C@]2(C)CC[C@]3(C[C@H](O)[C@@H](C)[C@@H]([C@@H](C)[C@@H](OC)[C@H](C)C(=O)O)O3)O2)O1 (stereo in doubt) |  | 0.596 µM (active) |
| O=C1c2ccccc2-c2n[nH]c3cccc1c23 | 480% (inactive) |  |
| CCCCCCCCCCCCCCCCC(C(=O)O)C(O)(CC(=O)O)C(=O)O (configuration not stated) | -7.56% (inactive) |  |
| CO/N=C(\C(=O)N[C@@H]1C(=O)N2C(C(=O)O)=C(C[N+]3(C)CCCC3)CS[C@H]12)c1csc(N)n1 | 19.5% (inactive) |  |
| CC1(C)S[C@@H]2[C@H](NC(=O)[C@H](N)c3ccc(O)cc3)C(=O)N2[C@H]1C(=O)O | 22.8% (inactive) |  |
| CC(C)(C)c1ccc2c(S(=O)(=O)O)c(C(C)(C)C)ccc2c1 |  | inactive |
| Cc1cc(CC(C)CC(C)(C)C)n(O)c(=O)c1 (configuration not stated) (tested in a mixture with another compound) | -22.8% (inactive) |  |
| CC[C@@H](C)[C@H](N)C(=O)O | 15% (inactive) |  |
| CC(=O)N[C@@H](C=O)[C@H](O)[C@H](O)[C@@H](O)CO |  | inactive |
| COc1c(Br)cc(Br)c(C)c1Br | -1.83% (inactive) |  |
| OCCCNc1ccccc1 | -2.6% (inactive) |  |
| CN[C@H](CC(C)C)C(=O)N[C@H]1C(=O)N[C@@H](CC(N)=O)C(=O)N[C@H]2C(=O)N[C@H]3C(=O)N[C@H](C(=O)N[C@@H](C(=O)O)c4cc(O)cc(O)c4-c4cc3ccc4O)[C@H](O)c3ccc(c(Cl)c3)Oc3cc2cc(c3O[C@@H]2O[C@H](CO)[C@@H](O)[C@H](O)[C@H]2O[C@H]2C[C@](C)(N)C(O)[C@H](C)O2)Oc2ccc(cc2Cl)[C@H]1O (some centres not stated) |  | inactive |
| O=C(Cn1cnnn1)N[C@@H]1C(=O)N2C(C(=O)O)=C(CSc3nncs3)CS[C@H]12 |  | inactive |
| Oc1ccc(Cl)cc1C1CCCC1 | 9.76% (inactive) |  |
| CN=C(N)NCCC[C@H](N)C(=O)O |  | inactive |
| CCSCC | 13.6% [at 95.3 µM] (inactive) |  |
| c1ccc2cc3c4ccccc4c4ccccc4c3cc2c1 | -2.79% [at 95.3 µM] (inactive) |  |
| Cc1cc(F)ccc1-c1cc(N2CC[C@@H](O)[C@H]2CO)ncc1N(C)C(=O)C(C)(C)c1cc(C(F)(F)F)cc(C(F)(F)F)c1 |  | 47.8 µM (active) |
| CC(CNC(=O)c1cccnc1)NC(=O)c1cccnc1 (configuration not stated) | 7.2% (inactive) |  |
